Assay results taken from ChEMBL document CHEMBL1157539, “Thousands of chemical starting points for antimalarial lead identification” (Nature, 2010).

System: HepG2
Assay: GSK_TCMDC: Percent inhibition of human HepG2 cell line. Test compounds present at 10uM.
Type: functional

| Structure (SMILES) | Inhibition [%] |
| --- | --- |
| CO/C(=C\C=C\c1cc2cc(Cl)c(Cl)cc2[nH]1)C(=O)NC1CC2CCC(C1)N2C.Cl (stereo not given) | 46 |
| CC=CC(=O)N1CCN(c2nccc(-c3ccc(C(C)(C)C)cc3)n2)CC1 | 20 |
| COc1ccc(CCNCc2cc3c(C(C)(C)C)nn(-c4ccc(Cl)cc4)c3[nH]c2=O)cc1OC | 13 |
| CN=c1nc(NN=Cc2ccccc2Cl)[nH]c(=Nc2cccc(C(F)(F)F)c2)[nH]1.Cl | 12 |
| N#Cc1ccc(N2CCN(Cc3cccc(-c4cccc(-c5nc6cc(F)ccc6[nH]5)c4)c3)CC2)nc1.O=C(O)C(F)(F)F | 26 |
| O=C(Nc1cccc(CN2CCCN(Cc3cccc(Cl)c3)CC2)c1)c1ccc(-c2ccccc2)cc1.O=C(O)C(F)(F)F | 44 |
| CC(C)(CNC(=O)C1CCN(CCOc2ccc(Cl)cc2)CC1)c1nc(-c2ccc(Cl)c(O)c2)c(-c2ccncc2)[nH]1.Cl | 40 |
| O=C(Nc1cccc(CN2CCN(Cc3cccc(O)c3)CC2)c1)c1ccc(Cl)c(Cl)c1.O=C(O)C(F)(F)F | 28 |
| NS(=O)(=O)c1ccc(CNC(=O)c2cnc3c(O)cccc3c2Nc2cccc(NC(=O)c3ccc(Cl)c(Cl)c3)c2)cc1.O=C(O)C(F)(F)F | 56 |
| Cl.N#Cc1cccc(C(O)C2CN(CCC3CCCCC3)CCC2(O)c2ccccc2)c1 (stereo not given) | 0 |
| Br.Cc1cc(F)ccc1Nc1nc(N(C)c2ccccc2)c2cccc(O)c2n1 | 38 |
| O=C(Nc1ccc(C(=O)N2CCN(CCN3CCN(c4cccc(C(F)(F)F)c4)CC3)CC2)cc1)c1cc(Cl)cc(Cl)c1 | 23 |
| c1ccc(COc2ccc(C3CCCCC3)cc2)nc1 | 0 |
| Cc1cc(N(C)CCN(C)C)nc(Nc2ccc(Br)cc2)n1 | 7 |
| O=C(NC(=O)c1ccccc1)NC1CCN(c2ccnc3cc(Cl)ccc23)C1.O=C(O)C(F)(F)F (stereo not given) | 32 |
| COc1ccc(C2CC(c3ccccc3O)=NN2C(=O)c2ccco2)cc1OC (stereo not given) | 11 |
| CCCc1cc(C(=O)N[C@@H](Cc2ccccc2)[C@H](O)CNC(C)(C)c2cccc(OC)c2)c(F)c(N2CCCC2=O)c1.O=CO | 7 |
| CC(C)c1ccc(NC(=O)c2ccc(NCCCN(C)Cc3ccccc3)c([N+](=O)[O-])c2)cc1 | 21 |
| O=C(Nc1cccc(CN2CCCN(CC3CC3)CC2)c1)c1ccc(Cl)c(Cl)c1.O=C(O)C(F)(F)F | 13 |
| CC(=O)C1=NN(c2ccc(C)cc2)C(c2cccs2)N1c1ccccc1 (stereo not given) | 0 |

| Structure (SMILES) | Inhibition [%] |
| --- | --- |
| N=C1NC(=N)N(OCCCCCCON2C(=N)NC(=N)NC2C=Cc2ccccc2)C(C=Cc2ccccc2)N1 (stereo not given) | 17 |
| CN(C)CCN(C)Cc1nc(-c2ccc3c(Nc4ccc(Oc5ccccc5)cc4)ccnc3c2)cs1 | 27 |
| CC(C)CNCc1ccc(-c2cccc(CNc3ccc4ncccc4c3)c2)cc1.O=C(O)C(F)(F)F | 29 |
| Cc1cc(OCC2CCN(c3ncc(C(=O)Nc4ccccc4)cc3Cl)CC2)ccc1F | 27 |
| CC(C)NCc1ccc(-c2ccc(NC(=O)c3ccc(Cl)cc3)cc2)cc1.O=C(O)C(F)(F)F | 60 |
| CCNc1cc(C(=O)N[C@@H](Cc2ccccc2Cl)[C@H](O)CNC2CCCCC2)cc(N2CCCCS2(=O)=O)c1.Cl | 6 |
| Cc1ccc(NC(=O)c2ccc3ncccc3c2)cc1OC1CCN(CCC(C)C)C1.O=C(O)C(F)(F)F (stereo not given) | 5 |
| COc1ccccc1CCNc1nc(C)cc(N[C@@H](CC(C)C)C(=O)Nc2ccccc2)n1.O=C(O)C(F)(F)F | 16 |
| O=C1OC2(CCN(C(=O)c3ccc(-n4cnnn4)cc3)CC2)CN1Cc1ccc(Cl)c(Cl)c1 | 11 |
| CCCCCCCN1CC[C@@H](CCC(O)c2ccnc3ccc(OC)cc23)[C@@H](CC)C1 (stereo not given in full) | 34 |
| COc1ccc(OC)c(-c2cccc(-c3cccc(NC(=O)c4ccc([N+](=O)[O-])o4)c3)n2)c1 | 75 |
| CC(=O)Nc1ccc(OCCCCN(Cc2ccccc2C(F)(F)F)c2ccc(C#N)c(C(F)(F)F)c2)c(Cl)c1 | 0 |
| CN1CCC(NCc2cccc(-c3cccc(S(=O)(=O)NCc4ccccc4)c3)c2)CC1.O=C(O)C(F)(F)F | 57 |
| Cc1cccc2nc(-c3ccc(-c4cccc(C(=O)N5CCCCC5C(C)O)c4)s3)[nH]c12 (stereo not given) | 27 |
| COc1ccc(Cl)cc1NC(=O)C(C)Nc1ccc(-c2ccccc2)cc1 (stereo not given) | 0 |
| Cl.OC(c1cccc(OCc2ccccc2)c1)C1CN(CCc2ccccc2)CCC1(O)c1ccccc1 (stereo not given) | 7 |
| CS(=O)(=O)Nc1cccc(-c2cnc3[nH]cc(-c4cc(N)cc(C(=O)O)c4)c3c2)c1 | 40 |
| N#CC(c1ccc(Cl)cc1)c1ccc2c(C(F)(F)F)cc(C(F)(F)F)nc2n1 (stereo not given) | 68 |
| Cc1ccc2nc(N/C(N)=N/C(=O)NC3CCCCC3)nc(C)c2c1 | 8 |
| COc1ccc(CNCCCCCNCc2ccc(Cl)c(Cl)c2)cc1Cl | 42 |
